Drawing on PubChem BioAssay, this text covers composite z-score and z-score for 5 molecules.

A short description of assay [1]: anti-His antibody binders, primary screen, artefact control for SMM control protein annotation, biochemical, small-molecule microarray, 635 nm fluorescence (AID 1128).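 Further: score merges feature fluorescence with signal-to-noise for each printed compound spot.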 As to conditions: anti-His Alexa647 antibody binding, higher = more signal.
Assay [2] relates to Human papillomavirus type 1a E7 protein (residues 1-88). Kind of assay: HPV1a E7 small-molecule binders, primary screen, biochemical, small-molecule microarray, residues 1-88, 635 nm (AID 1129). The settings on record: small-molecule microarray binding, fluorescence 635 nm; higher = more signal.
In assay [3] the target is Focal adhesion kinase 1 (Homo sapiens) (UniProt Q05397). Nature of the assay: small-molecule microarray binders of FAK, primary screen, biochemical, 635/667 nm fluorescence, BSA, DTT (AID 1130).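 Further: composite of spot emission at 667 nm and signal to noise over triplicate slides.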 The settings on record: PTK2 binding, 635 nm fluorescence, higher = more signal.
Chain of Focal adhesion kinase 1 (Homo sapiens) (Q05397 whole entry, looked up): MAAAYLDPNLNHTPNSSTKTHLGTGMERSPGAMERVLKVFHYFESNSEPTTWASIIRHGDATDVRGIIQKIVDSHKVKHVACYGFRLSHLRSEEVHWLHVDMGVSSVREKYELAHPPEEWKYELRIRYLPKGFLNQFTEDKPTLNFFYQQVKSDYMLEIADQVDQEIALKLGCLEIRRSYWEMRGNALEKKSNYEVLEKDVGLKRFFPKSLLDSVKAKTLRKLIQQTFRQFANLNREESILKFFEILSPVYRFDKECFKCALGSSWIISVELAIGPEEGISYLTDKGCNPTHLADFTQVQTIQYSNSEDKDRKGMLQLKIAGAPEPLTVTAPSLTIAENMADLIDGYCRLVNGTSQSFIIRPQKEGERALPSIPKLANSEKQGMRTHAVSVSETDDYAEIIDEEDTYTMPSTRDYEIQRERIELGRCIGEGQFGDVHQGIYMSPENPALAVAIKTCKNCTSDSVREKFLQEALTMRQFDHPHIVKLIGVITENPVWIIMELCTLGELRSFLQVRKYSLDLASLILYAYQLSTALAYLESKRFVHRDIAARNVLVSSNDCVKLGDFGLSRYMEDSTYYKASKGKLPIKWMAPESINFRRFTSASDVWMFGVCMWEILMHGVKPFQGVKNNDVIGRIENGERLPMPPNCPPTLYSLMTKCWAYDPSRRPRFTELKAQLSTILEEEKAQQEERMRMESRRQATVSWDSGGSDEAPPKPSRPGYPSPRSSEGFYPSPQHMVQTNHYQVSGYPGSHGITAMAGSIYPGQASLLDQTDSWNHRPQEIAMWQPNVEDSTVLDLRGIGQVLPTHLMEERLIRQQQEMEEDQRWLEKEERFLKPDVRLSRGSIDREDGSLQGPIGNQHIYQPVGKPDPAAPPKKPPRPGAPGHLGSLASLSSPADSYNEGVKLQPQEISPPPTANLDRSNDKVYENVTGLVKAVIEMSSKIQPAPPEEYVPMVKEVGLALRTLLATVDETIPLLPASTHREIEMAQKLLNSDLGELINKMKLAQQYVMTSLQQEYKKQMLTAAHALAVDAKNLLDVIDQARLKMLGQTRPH
Assay [4] relates to Fibrinogen (Alexa647-labelled). Kind of assay: fibrinogen binders on compound microarrays, profiling panel, artefact control for SMM control-protein annotation, biochemical, small-molecule microarray, 635/667 nm fluorescence (AID 1131).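 Further: z-score merges 667 nm fluorescence with per-spot signal-to-noise over triplicate slides.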 The settings on record: fibrinogen-A647 binding fluorescence, higher = more signal.
The target of assay [5] is Follistatin (Homo sapiens) (UniProt P19883). Nature of the assay: follistatin binders on small-molecule microarrays, primary screen, biochemical, small-molecule microarray, 635/667 nm fluorescence (AID 1132). The settings on record: FST binding, 635 nm fluorescence, higher = more signal.
Chain of Follistatin (Homo sapiens) (P19883 whole entry, looked up): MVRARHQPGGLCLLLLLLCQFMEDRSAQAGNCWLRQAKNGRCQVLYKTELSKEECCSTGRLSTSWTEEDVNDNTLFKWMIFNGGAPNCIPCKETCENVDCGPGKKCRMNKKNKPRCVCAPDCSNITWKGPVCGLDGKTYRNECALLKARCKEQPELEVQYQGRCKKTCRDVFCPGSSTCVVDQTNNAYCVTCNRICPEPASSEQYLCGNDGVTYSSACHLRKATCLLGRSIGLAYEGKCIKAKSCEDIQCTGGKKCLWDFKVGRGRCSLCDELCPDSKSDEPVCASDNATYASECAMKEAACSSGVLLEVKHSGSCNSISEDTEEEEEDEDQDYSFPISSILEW
Assay [6] concerns the target Fibroblast growth factor 2 (Homo sapiens) (UniProt P09038). Nature of the assay: FGF2 binders on small-molecule microarrays, primary screen, biochemical, small-molecule microarray, 635/667 nm fluorescence (AID 1133). The settings on record: small-molecule microarray binding, FGF2, fluorescence 635/667; higher = more signal.
Assay [7] in a line: mitochondrial membrane potential change in A549 cells, profiling panel, cell-based, JC-1 fluorescence, basal, 24 h, 100 nL (AID 1138).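 Further: A549 lung adenocarcinoma cells under basal conditions with no added stimulus; test concentration not given here.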 As to conditions: higher = more signal.
In the next assay the test system is Lefty1. Nature of the assay: Lefty1 binders on small-molecule microarrays, primary screen, biochemical, small-molecule microarray, 635/667 nm fluorescence (AID 1139). The settings on record: small-molecule microarray binding, fluorescence 635/667; higher = more signal.
Assay [8] concerns wheat germ agglutinin (Triticum aestivum), Alexa647-labelled. Kind of assay: wheat germ agglutinin binders on compound microarrays, profiling panel, artefact control for SMM control-protein annotation, biochemical, small-molecule microarray, 635/667 nm fluorescence (AID 1140).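 Further: score merges 667 nm feature emission with signal to noise over triplicate slides.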 As to conditions: WGA-A647 binding, 635 nm fluorescence, higher = more signal.
For assay [9], the target named is Luciferin 4-monooxygenase (Photinus pyralis) (UniProt P08659). Kind of assay: firefly luciferase enzyme inhibitors, primary screen, biochemical, luminescence, purified enzyme, 2006 set (AID 1141).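 Further: cell-free assay with purified firefly luciferase at 100 ng per well in PBS; test concentration not given here.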 The settings on record: SteadyGlo luminescence, 30 min, higher = more signal, called active from +8 up or from −8 down.
Chain of Luciferin 4-monooxygenase (Photinus pyralis) (P08659 whole entry, looked up): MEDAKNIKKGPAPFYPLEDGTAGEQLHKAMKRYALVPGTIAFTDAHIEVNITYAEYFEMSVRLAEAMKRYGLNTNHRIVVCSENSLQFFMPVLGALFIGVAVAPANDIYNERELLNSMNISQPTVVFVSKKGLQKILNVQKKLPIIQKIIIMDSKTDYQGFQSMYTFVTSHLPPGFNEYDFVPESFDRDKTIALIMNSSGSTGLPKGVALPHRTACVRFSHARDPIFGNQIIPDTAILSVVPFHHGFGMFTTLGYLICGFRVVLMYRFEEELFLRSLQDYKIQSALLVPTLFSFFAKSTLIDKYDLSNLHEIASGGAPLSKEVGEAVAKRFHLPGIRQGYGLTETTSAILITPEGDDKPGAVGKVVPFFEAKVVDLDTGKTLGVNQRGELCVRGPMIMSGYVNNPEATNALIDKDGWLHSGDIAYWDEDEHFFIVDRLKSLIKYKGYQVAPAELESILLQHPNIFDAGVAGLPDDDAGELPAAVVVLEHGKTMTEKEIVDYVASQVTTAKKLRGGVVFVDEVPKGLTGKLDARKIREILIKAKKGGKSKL
Assay [10] concerns Wnt5a (protein binding on small-molecule microarray). Kind of assay: Wnt5a binders on small-molecule microarray, primary screen, biophysical, 635/667 nm fluorescence (AID 1142).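 Further: fluorescence read at 667 nm with signal to noise per printed feature.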 The settings on record: 635 nm fluorescence, higher = more signal.
Assay [11] in a line: cell viability in Huh7 cells, primary screen, cytotoxicity control for HCV replication inhibitor project, CellTiter-Glo luminescence, basal, 48 h (AID 1143).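 Further: Huh7 hepatoma cells carrying a hepatitis C replication reporter with no stimulus; test concentration not given here.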 The settings on record: Huh7 HCV replicon, higher = more signal, called active from +8 up or from −8 down. (In general: Cellular ATP, detected with luciferase, serves as a proxy for viable cell number.)
Assay [12] in a line: P. aeruginosa biofilm formation inhibitors, primary screen, PAO1 strain, BacTiter-Glo luminescence, LB-PBS (AID 1144). As to conditions: 12 h, higher = more signal.
Assay [13] can be described thus: CREB reporter modulators without forskolin, primary screen, cell-based, PC12, CRE-LacZ reporter, unstimulated (AID 1145). The settings on record: no forskolin, luminescence, 4.5 h, higher = more signal, called active from +8 up or from −8 down.
Assay [14] is described as follows: CREB reporter modulators under forskolin, primary screen, cell-based, PC12, CRE-LacZ reporter, forskolin-stimulated (AID 1146).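 Further: PC12 cells with 6xCRE LacZ reporter stimulated by forskolin 10 µM; beta-galactosidase reporter signal reflecting CREB driven transcription.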 As to conditions: luminescence, 4.5 h, higher = more signal, called active from +8 up or from −8 down.
Assay [15] has as its target Streptavidin (Streptomyces avidinii) (UniProt P22629). Kind of assay: streptavidin binders on small-molecule microarray, primary screen, artefact control for SMM compound annotation, biophysical, 635/667 nm fluorescence (AID 1147).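 Further: signal reflects streptavidin binding to arrayed compounds as a control protein.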 As to conditions: streptavidin binding, higher = more signal.
Assay [16] can be described thus: small-molecule binders of probe aInhba, primary screen, biochemical, small-molecule microarray, 635/667 nm fluorescence (AID 1148).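 Further: score merges 667nm spot fluorescence with signal-to-noise for antibody binding to printed compounds.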 As to conditions: higher = more signal.
Assay [17] has as its target Torsin-1A (Homo sapiens) (UniProt O14656). Nature of the assay: torsin A binders from cell lysate, primary screen, small-molecule microarray, wild-type, 635/667 nm (AID 1149). As to conditions: COS7 hTOR1A-WT lysate, 635 nm fluorescence, higher = more signal.
Assay [18] shares this target. Nature of the assay: small-molecule binders of mutant TOR1A in lysate, primary screen, cell lysate, small-molecule microarray, COS7 lysate, 635/667 nm fluorescence (AID 1150).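 Further: score pools 667 nm emission and signal to noise measuring lysate protein binding.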 As to conditions: COS7 hTOR1A mutant lysate, 635 nm fluorescence, higher = more signal.
Assay [19] has as its system Sonic hedgehog protein (Shh). Nature of the assay: small-molecule binders of Shh protein, primary screen, biochemical, small-molecule microarray, 635/667 nm fluorescence (AID 1151).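 Further: Shh protein binding to compounds spotted on small-molecule microarray slides; score combines spot fluorescence intensity with signal-to-noise across triplicate slides.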 As to conditions: small-molecule microarray binding, 635 nm fluorescence; higher = more signal.

Calls of active or inactive are those of the source. Unless noted, how the calls were made is not given here.

Chain of Torsin-1A (Homo sapiens) (O14656 whole entry, looked up): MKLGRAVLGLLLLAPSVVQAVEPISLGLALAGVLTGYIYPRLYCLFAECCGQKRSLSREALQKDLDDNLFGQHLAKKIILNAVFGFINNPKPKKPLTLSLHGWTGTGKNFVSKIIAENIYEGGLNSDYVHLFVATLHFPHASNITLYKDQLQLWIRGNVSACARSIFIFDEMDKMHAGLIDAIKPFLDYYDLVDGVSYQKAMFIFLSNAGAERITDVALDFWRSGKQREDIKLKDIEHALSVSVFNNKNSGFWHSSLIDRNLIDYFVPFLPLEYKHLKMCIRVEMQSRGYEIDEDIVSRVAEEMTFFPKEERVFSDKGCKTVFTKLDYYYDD
Chain of Streptavidin (Streptomyces avidinii) (P22629 whole entry, looked up): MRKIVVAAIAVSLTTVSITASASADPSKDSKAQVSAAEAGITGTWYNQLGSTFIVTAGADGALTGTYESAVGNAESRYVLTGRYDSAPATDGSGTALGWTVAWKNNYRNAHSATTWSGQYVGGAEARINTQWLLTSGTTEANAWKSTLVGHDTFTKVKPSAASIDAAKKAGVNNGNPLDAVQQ
Chain of Fibroblast growth factor 2 (Homo sapiens) (P09038 whole entry, looked up): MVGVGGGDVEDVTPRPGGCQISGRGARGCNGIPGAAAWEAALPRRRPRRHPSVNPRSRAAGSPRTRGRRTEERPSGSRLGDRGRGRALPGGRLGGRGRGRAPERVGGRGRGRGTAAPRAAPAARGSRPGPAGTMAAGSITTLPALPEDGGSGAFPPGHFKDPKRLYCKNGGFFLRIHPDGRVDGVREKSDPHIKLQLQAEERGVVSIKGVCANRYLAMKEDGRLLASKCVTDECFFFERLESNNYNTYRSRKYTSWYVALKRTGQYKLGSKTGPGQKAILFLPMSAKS

As for `COCCOC(=O)N1C(=O)[C@@]2(c3cc(C#CC4=CCCCC4)ccc31)[C@H](C(=O)N1CCN(c3ncccn3)CC1)[C@H]1C(=O)O[C@H](c3ccccc3)[C@H](c3ccccc3)N1[C@@H]2c1ccc(OCCO)cc1`, the composite z-score in assay [1] is 1.07; in [2], 1.16; in assay [3], 0.31; in [4], 0.229; in [5], 1.29; in assay [6], 1.59. Also, the composite z-score stood at 1.03 with Lefty1; 0.232 in assay [8]; 0.572 in assay [10]; 0.832 in [15]; 0.471 in assay [16]; 0.804 with Torsin-1A (Homo sapiens) [17]. For the same molecule, the composite z-score with Torsin-1A (Homo sapiens) [18] stood at 0.606; in [19], 1.04. The z-score in [7] is -1.01; in assay [9], -1.03 (inactive); in [11], -0.922 (inactive); in [12] it was -0.38 (inactive); in assay [13] it was -1.57 (inactive); in [14] it was -0.0728 (inactive).
`COC(=O)[C@@]1(Cc2ccc(OC)cc2)[C@H]2c3cc(C(=O)N4CCCC4)n(CCN4CCOCC4)c3C[C@H]2CN1C(=O)c1ccccc1`: the composite z-score in assay [1] is 0.954; in assay [2] it was 1.19; in assay [3], 1.75; in assay [4], 0.998; in assay [5] it was 0.193; in assay [6], -0.125. The composite z-score in the assay on Lefty1 was -0.499; in assay [8], 0.76; in [10], 2.64; in [15], 2.02; in assay [16], 1.75; with Torsin-1A (Homo sapiens) [17], 0.27. Also, the values for the composite z-score (with Torsin-1A (Homo sapiens) [18]; in assay [19]) were 1.71 and -0.641, respectively. Further, the z-score in assay [7] is 0.892; in [9], 1.12 (inactive); in assay [11], -0.267 (inactive); in assay [12], 0.356 (inactive); in [13] it was 0.966 (inactive); in assay [14], 1.64 (inactive).
Take `[N-]=[N+]=Nc1ccccc1[C@@H]1OC(c2ccc(OCCCO)cc2)=N[C@]1(CCS(=O)(=O)c1ccccc1)C(=O)O`: the composite z-score in assay [1] is 1.12; in assay [2], 1.22; in assay [3] it was 0.688; in [4], 1.03; in assay [5] it was 1.25; in assay [6], 0.933. In addition, the composite z-score with Lefty1 is 0.874; in assay [8], 0.867; in assay [10], 0.301; in [15], 1.04; in assay [16], 0.0559; with Torsin-1A (Homo sapiens) [17], 0.164. For the same molecule, the composite z-score in the assay with Torsin-1A (Homo sapiens) [18] was 0.719; in [19], 0.848. The z-score is -1.83 in [7]; -15.1 (active) in assay [9]; -0.781 (inactive) in [11]; 1.08 (inactive) in assay [12]; 0.0594 (inactive) in assay [13]; -0.0642 (inactive) in [14].
For the molecule `CC(C)NC(=O)[C@@]1(c2ccc([N+](=O)[O-])cc2)CC(=O)N(C(C)C)[C@@H]1c1ccc(CO)cc1`, the composite z-score in assay [1] was 0.0052; in assay [2], -0.0933; in [3] it was -1.05; in [4] it was -0.961; in assay [5], -0.849; in assay [6], -1.23. For the same molecule, the composite z-score in the assay on Lefty1 was -0.554; in assay [8] it was 0.516; in assay [10], -0.666; in assay [15], -1.26; in [16] it was -0.203; in the assay with Torsin-1A (Homo sapiens) [17], 0.592. Also, the composite z-score is 1.28 with Torsin-1A (Homo sapiens) [18] and -0.502 in assay [19]. For the same molecule, the z-score is 1.3 in [7]; -0.979 (inactive) in [9]; -3.49 (inactive) in assay [11]; -0.707 (inactive) in assay [12]; 0.522 (inactive) in assay [13]; -0.205 (inactive) in [14].
For the molecule `C=C[C@H](C)[C@H](O)c1ccc(OCCO)cc1`, the composite z-score in [1] was -0.151; in assay [2] it was -1.55; in assay [3], 0.151; in [4], -2.74; in assay [5], -0.74; in assay [6], -1.2. Also, the composite z-score is -0.91 in the assay on Lefty1; -0.89 in assay [8]; -0.965 in [10]; -1.29 in assay [15]; -0.209 in [16]; -2.73 with Torsin-1A (Homo sapiens) [17]. The composite z-score with Torsin-1A (Homo sapiens) [18] was -1.99; in assay [19], -0.773. The z-score in [7] is 0.145; in assay [9] it was -24.9 (active); in assay [11], -1.45 (inactive); in assay [12] it was 0.733 (inactive); in [13], -0.272 (inactive); in [14] it was 0.0034 (inactive).
